Some of the results follow. A call without a number means that no potency is given here. Records with an inconclusive call do not appear. Active and inactive are the calls of the source. Calls follow the shape of the dose curve; as a rule, active = well fitted inhibition curve with a large enough effect; inconclusive = small, poorly fitted or top-dose-only effect; inactive = flat fitted curve, though single readings scatter.

Results on 25 molecules are retold here after PubChem BioAssay (NCATS).
Potency is read from the fitted curve at half-maximal effect.

The experiment deals with NanoLuc luciferase (engineered Oplophorus gracilirostris luciferase). Briefly: Biochemical NLuc saturation counterscreen for small molecule modulators of PMP22 gene expression - Nano-Glo assay (AID 1508638). The conditions noted are these: Secreted NLuc enzyme (filtered S16 cell medium), Nano-Glo luminescence; series mostly up to 57.5 µM. An excerpt: Assay Provider: Jim Inglese Ph.D. National Center for Advancing Translational Science, National Institutes of Health, Rockville, MD CMT is a heterogeneous group of neurological disorders that affect approximately 1 in 2,500 people. In particular, the most common form of CMT, CMT1A is genetically linked to the duplication of the PMP22 gene which leads to Schwann cell overexpression, thus manifesting itself as a typical case of dose-sensitive diseases. To identify small molecule compounds that can mediate the expression of PMP22 we developed a phenotypic assay screening strategy by utilizing genome editing techniques to construct Schwann cell lines containing novel reporter technology to monitor the transcriptional or translational regulation of PMP22. For high sensitivity we use a bioluminescent reporter system embedded in the 3' UTR of the PMP22 gene (S16(c9) Pmp22-F2sN) to identify compounds that inhibit gene expression. […] We can further discriminate the effect of all transcriptionally active molecules on PMP22 translation or stability with an assay that incorporates a short NLuc peptide (HiBiT) at the C-terminus of expressed PMP22 (S16(f8) PMP22-HiBiT) allowing alpha complementation and luminescence detection of membrane-associated PMP22 protein. These assays were screened against the NCATS Sytravon Library Collection. Miniaturization of these assays to 1536-well plate format for quantitative high throughput screening (qHTS) yielded rich data sets immediately from the qHTS assay (S16(c9) Pmp22-F2sN), when compared with data from a cell viability assay (Cell TiterGlo) to identify compounds that decreased the output signals through cellular toxicity to streamline the selection process of actives for subsequent characterization using the HiBiT assay (S16(f8) PMP22-HiBiT).
Biochemical Promega Nano-Glo solution NLuc assay PROTOCOL TABLE (format as described by Inglese J, Shamu CE and Guy RK. 2007) SEQUENCE No. (e.g., 1, 2, 3, etc.); PARAMETER (e.g., Cells, Incubation, Reagent, etc.); VALUE and DESCRIPTION. 1. Reagent. Add 2 uL substrate per well into Greiner 1536-well white/solid bottom high base, medium binding plates. 2. Compounds. Library compounds and controls added at 23nL per well, transferred by Pin Tool. 3. Incubation. Incubate plates 5 min at ambient temperature. 4. Reagent. Add 2uL NLuc enzyme solution per well of Greiner 1536-well plates. 5. Incubation. Incubate plates at room temperature for 10 min., protect from light. 6. Detector. FLuc luminescence measured using CCD-based camera (Viewlux). NOTES (numbers refer to Sequence numbers above; values are from representative experiments) 1. Freshly prepared Nano-Glo Luciferase Assay System reagent per Promega instructions, product N1120, and filtered through […]. 4. Enzyme was obtained by filtering media of S16 cells expressing secreted NLuc (Inglese et al. 2014) grown to 80-90% confluency in DMEM High Glucose, No Phenol Red media + 10% heat inactivated FBS + 1% Pen/Strep supplemented media6. Luminescence Read (Fluc): Clear filter; Exposure = 10 sec, Gain = High, Speed = Slow, Binning = 2X 6. Luminescence Read (Nluc): Clear filter; Exposure = 1 sec, Gain = High, Speed = Slow, Binning = 2X REFERENCES: 1. Inglese J, Shamu CE and Guy RK, Reporting data from high throughput screening of small molecule libraries, Nature Chemical Biology, 2007, 3(8): 438-441. doi.org/10.1038/nchembio0807-438 2. Yasgar A, Shinn P, Jadhav A, Auld DS, Michael S, Zheng W, Austin CP, Inglese J and Simeonov A, Compound Management for Quantitative High-Throughput Screening. J. Assoc. Lab. Auto., 2008, 13: 79-89. doi: 10.1016/j.jala.2007.12.004 3. Inglese, J., Dranchak, P., Moran, J. J., Jang, S. W., Srinivasan, R., Santiago, Y., Zhang, L., Guha, R., Martinez, N., MacArthur, R., Cost, G. J., and Svaren, J. (2014) Genome editing-enabled HTS assays expand drug target pathways for Charcot-Marie-tooth disease, ACS Chem Biol 9, 2594-2602.
Background: Counterscreens check selectivity or assay interference.
As for `CC(C)(C)c1ccc(C(=O)NCC(c2ccco2)S(=O)(=O)c2ccc(F)cc2)cc1` (stereo not given), the Potency result is “inactive”.

For `CCc1ccc(C2CC(=O)c3c([nH]c(C(=O)OCc4ccc(C)cc4)c3C)C2)cc1` (stereo not given), the Potency result was “inactive”.

Consider `COc1ccc(-c2onc(C)c2C)cc1S(=O)(=O)NCC1CCN(Cc2cccc(F)c2)CC1`, for which the Potency result is “inactive”. `CCOC(=O)c1c(C)[nH]c(CCC(=O)NCCCN2CCN(c3cc(C)ccc3C)CC2)c1C`: the Potency result is “inactive”.

As for `Cc1ccc(CCNC(=O)C2CCN(c3nnc(-n4cccc4CNc4ccc(C)cc4)s3)CC2)cc1`, the Potency result is “inactive”. For `COc1ccc(CCNC(=O)c2cc(=O)c3c(C)cc(C)cc3o2)cc1OC`, the Potency was 0.343 µM (active). Consider `CCOC(=O)c1ccc(NC(=O)CSc2nc3c([nH]c4ccccc43)c(=O)n2C)cc1`, for which the Potency entry is “inactive”.

As to `CC(=O)N1CCCc2cc(S(=O)(=O)N3CCCC(C(=O)N4CCN(c5cccc(Cl)c5)CC4)C3)ccc21` (stereo not given), the Potency entry is “inactive”. For the molecule `CCOc1ccc(NC(=O)c2c(NC(=O)Cc3ccccc3)sc3c2CCC(C)C3)cc1` (stereo not given), the Potency entry was “inactive”. With `Cc1nnc(SCC(=O)NCc2ccccc2Cl)c2nn(-c3ccccc3)c(C)c12`, the Potency result was “inactive”.

For `COc1ccccc1Nc1c2c(nc3ccc(NC(=O)/C=C/c4cc(OC)c(OC)c(OC)c4)cc13)CCCC2`, the Potency is 4.32 µM (active).

Consider `Cc1ccc(NC(=O)c2nc(S(=O)(=O)Cc3cccc(C)c3)ncc2Cl)cc1`, for which the Potency result was “inactive”.

On to `Cc1cccc(Nc2cc(C)nc(-n3nc(C)cc3C)n2)c1`, for which the Potency was 6.11 µM (active). On to `Cc1ccc(OCCSc2nc3ccc(NC(=O)COc4ccc(C)cc4)cc3s2)cc1`, for which the Potency entry was “inactive”.

In the case of `Cc1cc(OCC(=O)NCC2(N(C)C)CCCCC2)cc(C)c1Cl`, the Potency result is “inactive”. In the case of `CCCCOc1ccc(CN2C(=O)C(=O)c3cc(Br)cc(C)c32)cc1OC`, the Potency result is “inactive”. With `CCC1=Nc2cc(C(=O)NCCCOC(C)C)ccc2Sc2ccc(C)cc21`, the Potency result was “inactive”. As for `CCCn1c2ccccc2c2cnn(CC(=O)NCC3CCN(Cc4ccc(C)cc4)CC3)c(=O)c21`, the Potency result is “inactive”. As to `CCOC(=O)c1c(C)[nH]c(CCC(=O)NCCCN2CCN(c3cccc(Cl)c3)CC2)c1C`, the Potency entry is “inactive”. Then `CCOCCCNC(=O)c1c(NC(=O)c2nc(SC)ncc2Cl)sc2c1CCCC2`, with “inactive”. `CCC1CCCCN1CCCNC(=O)c1cc2c(Cl)nc3ccccc3c2s1` (stereo not given): the Potency result is “inactive”. For the molecule `O=C(c1ccc2c(c1)N(Cc1ccc(F)cc1)C(=O)c1ccccc1S2(=O)=O)N1CCN(c2ccccn2)CC1`, the Potency is 3.43 µM (active). Then `O=C(c1ccc(C(F)(F)F)cc1)N1CCC(c2nc(-c3ccc(S(=O)(=O)N4CCCC4)cc3)no2)CC1`, with “inactive”. Take `CCCS(=O)(=O)c1ncc(Cl)c(C(=O)Nc2scc(-c3ccccc3)c2C(=O)OCC)n1`: the Potency result was “inactive”.

For `Cc1ccc(C)n1-c1nnc(N2CCC(C(=O)NCc3ccccc3Cl)CC2)s1`, the Potency entry is “inactive”.
